Data taken from paper PMC4336329 (PLoS ONE, 2015).
Out of some 310,000 compounds screened, about 14,000 (4.5%) showed an effect of 50% or more. The effect is printed as a negative number. This is one part of a sample in which strong results are shown more often than they occur.

Molecular target: human ether-à-go-go-related gene (hERG) potassium channel (human, UniProt Q12809)
Assay: primary screen, population patch clamp on CHO cells stably expressing hERG; higher = less effect of the substance
Experimental: Briefly, Chinese hamster ovary (CHO) cells stably expressing the hERG channel were dislodged from tissue culture flasks and dispensed into PPC plates. […] During the recording, background leak currents were estimated by a 100 ms step to -80 mV from an initial holding potential of -70 mV and subtracted from the subsequent current measurement. The campaign was conducted in two phases using slight differences in recording protocol. In the first phase, the initial voltage pulse used a 100 ms step to -30 mV from a holding potential of -70 mV, a 2 s conditioning step to +25 mV, and a 2 s test step to -30 mV. During the second phase of the screen, the potential during the conditioning step was raised to +45 mV. In both phases of the campaign, a secondary voltage pulse was applied using the same parameters as the second phase initial pulse. The initial and secondary pulses were applied in the absence of compound, and upon application of 1 μM and 10 μM test concentrations. […]
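Further: peak tail current of the secondary pulse compared with the same well before compound.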

Sequence of human ether-à-go-go-related gene (hERG) potassium channel (Q12809 whole entry, looked up): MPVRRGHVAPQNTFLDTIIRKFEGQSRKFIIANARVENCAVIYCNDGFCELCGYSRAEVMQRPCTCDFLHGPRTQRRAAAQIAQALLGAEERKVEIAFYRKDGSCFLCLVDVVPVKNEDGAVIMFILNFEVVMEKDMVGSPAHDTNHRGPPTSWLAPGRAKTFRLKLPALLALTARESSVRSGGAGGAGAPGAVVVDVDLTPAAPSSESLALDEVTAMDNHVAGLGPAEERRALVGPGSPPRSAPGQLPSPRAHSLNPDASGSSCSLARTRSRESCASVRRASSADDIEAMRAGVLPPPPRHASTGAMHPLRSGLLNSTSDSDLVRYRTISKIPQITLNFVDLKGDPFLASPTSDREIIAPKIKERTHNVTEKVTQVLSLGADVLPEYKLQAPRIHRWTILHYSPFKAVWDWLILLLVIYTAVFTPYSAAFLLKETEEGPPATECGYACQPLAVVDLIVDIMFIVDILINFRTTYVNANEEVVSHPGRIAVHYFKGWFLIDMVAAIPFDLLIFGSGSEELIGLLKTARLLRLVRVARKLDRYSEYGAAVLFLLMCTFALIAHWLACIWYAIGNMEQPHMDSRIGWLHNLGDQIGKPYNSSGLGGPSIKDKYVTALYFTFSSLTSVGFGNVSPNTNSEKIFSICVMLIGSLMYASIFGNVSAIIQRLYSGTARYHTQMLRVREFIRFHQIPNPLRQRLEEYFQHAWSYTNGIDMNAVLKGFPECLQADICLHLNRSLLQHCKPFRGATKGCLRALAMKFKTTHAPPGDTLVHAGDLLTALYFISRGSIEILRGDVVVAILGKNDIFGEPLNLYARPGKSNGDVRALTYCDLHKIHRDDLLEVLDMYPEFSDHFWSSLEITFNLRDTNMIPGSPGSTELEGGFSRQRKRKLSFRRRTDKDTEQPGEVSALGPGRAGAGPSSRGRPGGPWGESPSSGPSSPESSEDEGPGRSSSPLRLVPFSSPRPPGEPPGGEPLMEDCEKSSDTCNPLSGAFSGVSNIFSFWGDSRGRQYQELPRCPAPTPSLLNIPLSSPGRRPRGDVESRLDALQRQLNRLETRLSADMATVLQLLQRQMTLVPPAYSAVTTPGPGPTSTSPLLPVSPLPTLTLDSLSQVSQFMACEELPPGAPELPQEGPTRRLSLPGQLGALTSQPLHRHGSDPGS

Structure (SMILES)	hERG current change (%, negative = inhibition) at 10uM [%]
CCOC(=O)C1(Cc2cccc(F)c2)CCN(Cc2c(C)nn(CC)c2C)CC1	-41.4
Cc1[nH]c2ccccc2c1C(=O)CSc1nc2ccccc2c(=O)n1CCCN1CCOCC1	-5.57
Cc1c(C(=O)N(Cc2cccs2)C2CCS(=O)(=O)C2)oc2ccccc12 (stereo not shown)	-50.2
CC(C)(C)c1ccc(C(=O)OCCN2CCCCC2)cc1.Cl	-47.6
NC1=NC[C@@H](Cc2ccc(O)cc2)N1CCc1cccc(F)c1	5.43
COc1ccc(OC)c(CN2CCN(C(=O)c3cccc(S(=O)(=O)Nc4ccccc4OC)c3)CC2)c1	-38.2
CCSc1nnc(NC(=O)C2Cc3ccccc3CN2C(=O)c2ccco2)s1 (stereo not shown)	-10.3
C/C(CC(=O)Nc1ccc(Cl)cc1Cl)=N\NC(=O)C(=O)NCCO	6.64
Cc1nc(NCCc2ccc(O)cc2)c2nnn(Cc3ccccc3)c2n1	0.0141
COc1cc(OC)c2ccc(=O)oc2c1C(CCN1CCCC(C)C1)c1ccc(N(C)C)cc1 (stereo not shown)	-10.6
COC(=O)c1sccc1NC(=S)NCc1ccc(Cl)cc1	9.11
COc1ccc(NC(=S)N(C(C)C)C2CCN(C(C)C)CC2)cc1Cl	0.307
COc1ccc(CCC(=O)Nc2ccc(S(=O)(=O)N3CCCC3)cc2)cc1OC	-11.8
CCCc1nc(SCc2ccccc2Cl)n[nH]1	10.7
O=C(Cc1ccc([N+](=O)[O-])cc1)N/N=C/c1cccnc1	-9.63
CCN(Cc1ccccc1)S(=O)(=O)c1cc(C(=O)O)ccc1OC	14.1
O=C(NC(=S)Nc1ccccc1F)c1ccc(Br)o1	8.98
N/C(Cc1ccc([N+](=O)[O-])cc1)=N\OC(=O)c1ccccc1Br	-57.7
CCOCCn1c(CN(Cc2ccccc2)Cc2ccccc2)nc2c1c(=O)n(C)c(=O)n2C	-45.6
Cc1ccc(C(=O)NCC(=O)OCCCn2c(=O)[nH]c3ccccc32)cc1	-14.8
OCC(O)C(O)C(O)C(O)C1NCCS1 (stereo not shown)	0.867

Structure (SMILES)	hERG current change (%, negative = inhibition) at 10uM [%]
CN(CCO)c1ncnc2c1sc1nc(N3CCOCC3)c3c(c12)CCC3	-55.2
Cn1c(N)c(C(=O)COC(=O)CSc2ccccc2)c(=O)n(C)c1=O	-33.6
CC(C(=O)OCC(=O)c1ccccc1)N1C(=O)C2C3CCC(C3)C2C1=O (stereo not shown)	10.5
Cc1cc(C)c(C(=O)C(C)OC(=O)Cn2cnc3c2c(=O)n(C)c(=O)n3C)cc1C (stereo not shown)	-17.6
COC(=O)c1cc(Br)c(=O)n(-c2ccc(OC)cc2)c1	-0.31
OCC1(CCOc2ccccc2)CCN(Cc2ccc3cccc(F)c3n2)CC1	-83
CN1CCN(CCCN(Cc2cccs2)C(=S)Nc2ccc(Cl)cc2)CC1	-71.8
Cc1ccc(CNC(=O)c2ccc(C#CC(C)(C)O)s2)cc1	-3.51
O=C(NCc1ccccc1)C1=C[C@H](c2coc3ccccc3c2=O)C[C@H](OCc2ccc(CO)cc2)O1	-38.1
O=C(N/C(=C/c1ccc(Br)cc1)C(=O)N1CCCC1)c1ccccc1F	-71.5
O=C(Cc1ccccc1)NCC(=O)N/N=C/c1ccc(C(=O)O)cc1	12.3
CCCOc1ccc(OCCSc2ncccn2)cc1	-2.55
CCOC(=O)C1(CCc2ccccc2)CCN(C(=O)C2CCCO2)CC1 (stereo not shown)	-13
CC(=O)c1ccc(N2CCN(S(=O)(=O)c3csc(C(N)=O)c3)CC2)cc1	-26.1
CCOC(=O)N1CCC(NC(=O)c2cccn3c(=O)c4cc(Br)ccc4nc23)CC1	3.69
CC(C)n1cc(CN2CCC(Oc3ccc(C(=O)N4CCCCC4)cc3)CC2)cn1	-31.6
COc1ccc(NC(=O)C(=O)NCCN2CCN(C(=O)c3cccc(Br)c3)CC2)cc1	-31
Fc1ccc(-c2oncc2-c2nnnn2-c2ccccc2)cc1F	-15.4
O=C(NCCc1ccccc1)c1cccnc1	7.59
Cc1cc(C)cc(NC(=O)CCN2CCCC2)c1	-15.8
Cn1nnnc1SCc1cc(=O)[nH]c2ccccc12	2.31

Structure (SMILES)	hERG current change (%, negative = inhibition) at 10uM [%]
O=C(CNC(=S)N(CCCN1CCOCC1)Cc1cccs1)NCc1ccccc1Cl	-54.2
Cc1c(C)c2ccc(OCC(=O)NCCCn3ccnc3)cc2oc1=O	14
CC(=O)N(CCCN1CCOCC1)Cc1ccncc1.Cl	16.4
CCN(CC)S(=O)(=O)c1cccc(NC(=S)NC(=O)/C=C/c2ccc(S(=O)(=O)N3CCOCC3)cc2)c1	-6.82
CCOc1ccc(Cl)cc1S(=O)(=O)N1CCC(C(=O)NCC2CCCO2)CC1 (stereo not shown)	-2.63
CCCCCCn1c(N2CCC(C(N)=O)CC2)nc2c1c(=O)n(C)c(=O)n2C	-56.4
CCCc1c(O)nc(SCc2ccccc2)[nH]c1=O	0.68
CCOc1cc(CNCC2CCCN2CC)cc(Cl)c1OC.Cl (stereo not shown)	-18
COc1ccc2nc(-c3ccccc3)[nH]c2c1	-1.4
Cc1cc(N2CCN(S(=O)(=O)Cc3ccccc3)CC2)n2ncnc2n1	-46.1
O=C(COc1ccc(Cl)cc1)N1CCN(Cc2ccccc2)CC1	-32.9
CCc1ccccc1NC(=O)CNC(=O)CSC(=S)N1CCCC1	-3.17
Cc1ccccc1CC1(CO)CCCN(C(=O)c2ccccc2Cl)C1 (stereo not shown)	-81.5
C/C(=N\Nc1nc2ccccc2[nH]1)c1ccccn1	-72.8
COc1ccc(CN2CCN(c3ccccc3F)CC2)c(OC)c1	-75.1
O=C(CSc1ncccn1)Nc1ncc(C(F)(F)F)cc1Cl	47.2
COC(=O)c1c(NC(=O)C2CCCO2)sc2c1CCC2 (stereo not shown)	-3.4
CCn1c(SCC(=O)Nc2cc(OC)c(OC)c(OC)c2)nnc1-c1cccs1	-7.07
Cc1[nH]n(-c2ccccc2)c(=O)c1C=NCc1ccncc1	-58.1
O=C(COc1ccc2c3c(c(=O)oc2c1)CCC3)N1CCN(c2ccccc2)CC1	-12.6
CN(C)S(=O)(=O)Nc1cccc(-c2cn3c(n2)SCC3)c1	11.2

Structure (SMILES)	hERG current change (%, negative = inhibition) at 10uM [%]
OCCC1CN(Cc2cccc(C(F)(F)F)c2)CCN1Cc1ccccc1 (stereo not shown)	-46.2
O=C(O)[C@H]1CCCC[C@H]1C(=O)Nc1ccc(Nc2ccccc2)cc1	4.15
CC(C)c1ccc(CNc2c([N+](=O)[O-])c(=O)oc3ccccc23)cc1	14.2
O=C(c1ccco1)N1CCN(Cc2c(F)cccc2Cl)CC1	-9.87
Cc1ccc(-n2nnnc2SC(C)C(=O)Nc2ccc(Cl)cn2)cc1 (stereo not shown)	-22.1
Cc1occc1C(=O)NNS(=O)(=O)c1ccc([N+](=O)[O-])cc1	10.5
CCOC(=O)n1c(=O)n(C)c2ccc(Br)cc21	-7.75
COC(=O)C(NC(=O)c1ccccc1Cl)(Nc1ncc(S(=O)(=O)c2ccc([N+](=O)[O-])cc2)s1)C(F)(F)F (stereo not shown)	-32.8
c1ccc(-c2csc(N3CCN(c4ccccn4)CC3)n2)cc1	-1.09
Cc1ccc(CNC(=O)Cn2c([N+](=O)[O-])cnc2C)cc1	11.3
COc1ccc(C(=O)C[n+]2ccc3c(c2)nc(-c2cc(OC)c(OC)cc2OC)n3C)cc1.[Br-]	6.93
O=C(/C=C/c1ccc(Br)cc1)NC(=S)N1C[C@H]2C[C@H](C1)c1cccc(=O)n1C2	-57.9
CCc1ccc(-c2cn3nc(C)c(C)nc3n2)cc1	-50.8
O=C(NCCN1CCOCC1)c1ccc(CS(=O)(=O)c2c(Cl)cccc2Cl)o1	0.302
COc1ccc(CCNC(=O)C2CCN(Cc3nc(-c4ccccc4F)oc3C)CC2)cc1OC	-45.4
CCCn1ncc(CN2CCN(Cc3ccsc3)C(CCO)C2)c1C (stereo not shown)	-5.55
Cc1ccc(S(=O)(=O)N2CCN(C(=O)CCC(=O)N3CCc4ccccc43)CC2)cc1	-62.2
O=c1[nH]n(-c2ccc([N+](=O)[O-])cc2)c(=O)c2ccccc12	5.47
N#Cc1cc(Sc2ccccn2)c([N+](=O)[O-])cc1C#N	-18.9
